# Measured values as given in the supplement of paper PMC11417369.
# ± gives the standard deviation of the averaged measurements. Over roughly 25,000 sequences, “ln(normalized median fluorescence intensity)” has its median near 8.6; the highest 2% begin near 10. The sample as a whole holds a higher share of the highest values than the screen did.
# System: PfAP2-EXP AP2 domain (GST-tagged)
# Assay: gcPBM binding intensity (ln(normalized median fluorescence intensity)); higher = stronger DNA binding
# Summary of the method: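 GST-fused DNA-binding domains of P. falciparum, expressed in E. coli, were applied at about 25 μg on average for 1 h to an Agilent 4 × 180k array of primer-extended double-stranded 36-bp intergenic genomic probes and negative controls. Binding intensity is the highest Masliner-normalised natural-log median intensity across replicate spots of either probe orientation, measured with Alexa488 anti-GST antibody and a 488 nm scan.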
row,Sequence,gcPBM binding intensity (ln)
1,ATAATAATTTAATACATACACACGTATATCTTTTTT [CACACA_site2041],8.45 ± 0.4
2,ATATTTCAAAATGAAAGTACATATAAAAATTATACA [XGTACX_site3787],8.31 ± 0.29
3,CATATAAATAAATATACATGCATACATACATATATA [TGCATGCA_site713],8.51 ± 0.23
4,ATTTATTTTCTGTGTACACATATGTTGGGTATTTTA [CACACA_site5902],9.14 ± 0.45
5,TGAAATGATATATAAACACACATATATAAATATGTA [CACACA_site7616],8.18 ± 0.42
6,GGATTTATTATATATACACACATACAGATATATATA [CACACA_site5222],8.48 ± 0.3
7,ATATATATATATATATGTACTTAAAAAATATATACA [XGTACX_site8952],10.2 ± 0.53
8,TATTTACAAAAAAAATATAAAAAATATAAAATATAT [CACACA_negctrl_site575],8.12 ± 0.31
9,AGCCTCGGGGTCATATATATATATATATATATATAT [CACACA_negctrl_site512],10.2 ± 0.53
10,AAGTATAACCTTTATAATAATGACATGACCGATTTT [CACACA_negctrl_site395],8.26 ± 0.34
11,ATTATATTTCAATTATGTACATATAAAATGAATAAA [XGTACX_site4204],8.43 ± 0.38
12,ACATATATATAATATATATATCATCATATTTTCTTA [CACACA_negctrl_site853],8.27 ± 0.39
13,TGTTTTATTATTTATAGTACATAAAAAAATATTGTA [XGTACX_site8963],8.25 ± 0.24
14,CACCCACACCAACACACACACATATATATATATATA [CACACA_site362],10.4 ± 0.2
15,TTTTTTTTTTTTTTTTGTACATAAATTTTTATTAGA [XGTACX_site6409],8.17 ± 0.35
16,GGAATTATAATAAATGGTACACATAAAAAAAAAAAA [XGTACX_site8343],8.77 ± 0.59
17,TTTGAAATGATATATAAACACACATATATATATATA [CACACA_site9170],10.3 ± 0.4
18,TTTTTTTTTTTGTTCACACATATACTTTTATTTTGG [CACACA_site4250],8.72 ± 0.47
19,TATATATATATATTCACACATAAATATATGCACCCA [CACACA_site4263],9.96 ± 0.2
20,GCATAAATTATCATAACATAAATATAAAAATATAAT [GTGCAC_negctrl_site55],8.36 ± 0.37
21,AATAATGTATGAAATAAACACACAAGTAAGTACATA [CACACA_site8776],8.85 ± 0.39
22,ATATATATATATATATGTACTTATGTCATCATTAAA [XGTACX_site5316],10.3 ± 0.35
23,CATATATATATATATTGTACAAGATTGTTTTTTTAT [XGTACX_site3913],8.76 ± 0.35

row,Sequence,gcPBM binding intensity (ln)
1,GTTGTAAAAAGAAAATGTACGTAATAAATATATATA [XGTACX_site3081],8.93 ± 0.38
2,ATAATAATATTTCTATGTACTTATTTTATGTATTAG [XGTACX_site1747],8.51 ± 0.4
3,ATATGTTATATAAATATATATATATATATATATATA [TGCATGCA_negctrl_site594],10.1 ± 0.33
4,TATATATATATATATTGTACTTTATATGTTCTTATA [XGTACX_site7545],10.3 ± 0.11
5,AAAAATTAACAAAAGGTGCAAACAAATAGTGGTTTT [GTGCAC_site9998],8.865 ± 0.049
6,ATTATTAATAATTGTGTGCACAAATATTTATATGCT,8.86 ± 0.092
7,CCAAATTTATAAAGAACACACACATATATATATATA [CACACA_site7900],9.99 ± 0.4
8,ATATATATATATATATGTACATATATTCGATTATTA [XGTACX_site557],10.29 ± 0.049
9,GCCAATAAAGATGTGGTGCATTATATATATATATAT,10.3 ± 0.23
10,AAAAAAGAAAAAAAGTGTACAATATTTATTACATAT [XGTACX_site2277],8.08 ± 0.028
11,TAGAAATATATTTATTGTACATTGTATATATTATAT [XGTACX_site7584],8.35 ± 0.48
12,ACATCTCTTATATATTCACACACATATATATAATTA [CACACA_site8424],8.82 ± 0.35
13,TACATTTTTATTTTTACACACATATATATATATATA [CACACA_site1021],10.1 ± 0.31
14,CATATAAATAAACACACACACACATATATATATATA [CACACA_site5309],10.2 ± 0.29
15,GCATTGATCAAACATACACACATGGTTAATAAAAAT [CACACA_site2085],8.72 ± 0.55
16,ATGGAAATAAAAAAAAAAAAAAAAAAAAATATATAT [GTGCAC_negctrl_site67],8.36 ± 0.33
17,ATATAGATGCATAATACACACATCAGATAATTAACC [CACACA_site6871],8.64 ± 0.33
18,CATGTGCATATTAAATGTACATATATACATATATAC [XGTACX_site857],8.835 ± 0.064
19,TTTTCATTTTTCTTTACACACATATATATATATATA [CACACA_site2236],10.2 ± 0.31
20,TTTTATGATTGACACACACACAAAAAAAAAAAAAAA [CACACA_site7860],8.2 ± 0.43
21,CATTTAAAATTTGTTTGTACATATATATATATATAT [XGTACX_site6729],10.2 ± 0.26
22,AATATTATAAATGTCACACATATATTCAAATATATA [CACACA_site4736],8.29 ± 0.38
23,CGAACAAACAAATAAACACACAAAAAAAGATATATA [CACACA_site6944],8.72 ± 0.57

row,Sequence,gcPBM binding intensity (ln)
1,ATAAATAAGATATATACACACATATCTATACATATT [CACACA_site6369],8.28 ± 0.49
2,TTTTTTTTTTTTTTATGTACATATATATATTTTATT [XGTACX_site6915],8.61 ± 0.6
3,CTTGAAAGATTTTATTGTACTCATAAGATACATTTC [XGTACX_site3178],8.31 ± 0.36
4,TTTGAATAAAAACAAAAAATTAAATTAAATTAAATA [CACACA_negctrl_site312],8.15 ± 0.5
5,AACTTACTCTTTACAAGTACGTAAAAGAAATAGAAA [XGTACX_site1782],8.51 ± 0.41
6,TTTAATCAATGATTTAATGAAAAAAGCAAAAAAAAA [GTGCAC_negctrl_site213],8.38 ± 0.45
7,ATTTTTTCATATTCTACACACGTGAACAAATGTGTC [CACACA_site3007],8.69 ± 0.36
8,ATATATGGGGCGCAGGAAAAGAGTTTTGGAAATAAA [CACACA_negctrl_site1265],9.08 ± 0.49
9,CACCCCCACAGACACACACACACACCCACATATATA [CACACA_site365],9.27 ± 0.39
10,ATATATTTACTTAATACACACAAAAAAAAAAAAAAA [CACACA_site3657],8.21 ± 0.52
11,ATGCTCAGGAAAACATGTACAAAATTATTTGTTATA [XGTACX_site4306],8.31 ± 0.34
12,GTAGTAATAAATCTAGTGCATTATATATAACAAAAA [GTGCAC_site9803],8.81 ± 0.3
13,TTTGCAACATATAAAAGTACAAATAATATATTTATT [XGTACX_site890],8.41 ± 0.43
14,ATATATATATATATATGTACATAATTAATAATTAGA [XGTACX_site5672],10.3 ± 0.25
15,ATATATATATATTCCACACACACACTAATAAAAAAA [CACACA_site9214],9.94 ± 0.16
16,ATAATATAAATACAAACACACAATTGCGTCCACATT [CACACA_site5039],8.82 ± 0.38
17,TATATTTATAGGTACACACACACATATAAATAAATA [CACACA_site6345],8.65 ± 0.37
18,ATATATCTACATATATGTACATATATGTATATGTAT [XGTACX_site5432],8.41 ± 0.2
19,ATATTTTATTTATATACACACACATATATATATTAT [CACACA_site8177],8.79 ± 0.47
20,TATATATATACATACATACACACATATATATATATA [CACACA_site4109],10.1 ± 0.67
21,TTTTAAAATATATTTGTATATATATATATATATATA [XGTACX_negctrl_site536],10.4 ± 0.35
22,AGTATACAGATATATACACACATATATATATATATA [CACACA_site4323],10 ± 0.41
23,AAGTTTTTTTTTAACACACACATAATAAAATAAATA [CACACA_site446],8.46 ± 0.31

row,Sequence,gcPBM binding intensity (ln)
1,AAAAAAAATACATACATACACACATATATATATATA [CACACA_site912],9.98 ± 0.38
2,AATATATCATAATGATGTACAAGTAAAACCGTTACA [XGTACX_site4280],8.74 ± 0.52
3,AAAACAAACGGACACACACACATATATATATATATA [CACACA_site5924],10.1 ± 0.32
4,AGGTAGTTCTGTATCACACACATATAAATATAAATA [CACACA_site7110],8.48 ± 0.4
5,AAAAAACAAAAACACACACACACATATATATATATA [CACACA_site3654],9.94 ± 0.36
6,TATTTTTAAATATAAAGTACTTATATTAACTACGAA [XGTACX_site1524],8.27 ± 0.29
7,TGTATGAAATATATTACACACATATAAAATCTATAT [CACACA_site6514],8.35 ± 0.57
8,ATGAAGAAGTGTAAATGTACATTTTATGTAGAACAA [XGTACX_site6925],8.93 ± 0.48
9,TGAAATGATATATAAACACACATATATATATATATA [CACACA_site3511],10 ± 0.36
10,GGAAAAAATATATGCACACCCCCCAAAAAAAAAAAA [CACACA_site2222],10.95 ± 0.099
11,ACAAAAAAAAAGGAAACACACAAAAAAAAAAAATAA [CACACA_site3523],8.44 ± 0.59
12,GTATGTATATATGTATGTACTTATGTATCATTATTA [XGTACX_site2438],8.35 ± 0.26
13,TATATATATATATATATATATATTTTTATTATATAT [XGTACX_negctrl_site89],10.2 ± 0.52
14,CAACATTTGAAACACACACACATACAAACAAACAAA [CACACA_site3306],8.89 ± 0.47
15,CATACATACATACATACACACATACAGATATATATA [CACACA_site4890],9.15 ± 0.32
16,ATATATATTATAAAATGTACAAATGTTATATAAAAT [XGTACX_site4750],8.85 ± 0.45
17,TTTTTTTTTTTTTACACACCCAAATCACATACATAT [CACACA_site6089],8.59 ± 0.44
18,CCTAATTTTATTAGGGTGCATTTTTAGTTAAATATA,8.48 ± 0.27
19,AAGAAAAGCAAACAAGTGCATAATAACAAAAAAAAT [GTGCAC_site9725],9.13 ± 0.46
20,GAAAAAAAAAAAAAAAAACACACGGTACATTCAAAG [CACACA_site303],8.5 ± 0.58
21,AATAAATAAAAAACATGTACAAATATAATATAGCAT [XGTACX_site6429],9.18 ± 0.5
